Data taken from PubChem BioAssay (NCI).
About 83,000 compounds went through this panel and 20% of them were active in at least one assay; those are over-represented in the sample as a whole.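 How to read the values: 0–100, growth inhibition (40 = 60% inhibited); 0, no net growth; -100 to 0, cell death (-40 = 40% of starting cells died; -100 = all dead).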 The source made the active and inactive calls. How the source made its calls: active means growth percent below 10; inactive means the rest.

Assays:
Assay in all cases: NCI-60 one-dose screen, 48 h (100 = growth as untreated, 0 = no growth, -100 = all killed)
Settings in all cases: 10 µM unless noted
[1] = tested on: DU-145 prostate
[2] = tested on: K-562 leukemia
[3] = tested on: MALME-3M melanoma
[4] = tested on: MDA-MB-231 breast
[5] = tested on: RXF 393 renal
[6] = tested on: SF-268 CNS
[7] = tested on: SF-295 CNS
[8] = tested on: SF-539 CNS
[9] = tested on: UACC-257 melanoma
[10] = tested on: M14 melanoma
[11] = tested on: HCT-15 colon
[12] = tested on: HT29 colon
[13] = tested on: SNB-75 CNS
[14] = tested on: SNB-19 CNS
[15] = tested on: U251 CNS
[16] = tested on: PC-3 prostate
[17] = tested on: SK-MEL-5 melanoma
[18] = tested on: UACC-62 melanoma
[19] = tested on: LOX IMVI melanoma
[20] = tested on: SK-MEL-28 melanoma

Measured: growth

CCc1ccc(CCCC(=O)O)cc1
inactive: [1] 102% | [2] 98.9% | [3] 107% | [4] 100% | [5] 112% | [6] 102% | [7] 98.5% | [8] 103% | [9] 106% | [10] 94.2% | [11] 101% | [12] 101% | [13] 87.9% | [14] 95.7% | [15] 101% | [16] 96.8% | [17] 102% | [18] 96.8% | [19] 99.5% | [20] 108%

O=C(Nc1nc(-c2ccc(Cl)cc2)nc2c1sc(=S)n2-c1ccccc1)C(F)(F)F
inactive: [1] 37.5% | [2] 57.2% | [3] 21.2% | [4] 37.5% | [5] 29% | [6] 36.1% | [9] 51.1% | [10] 40.3% | [11] 54.9% | [12] 17.5% | [14] 61.5% | [16] 38.6% | [17] 64.9% | [18] 21.1% | [20] 78.9%
active: [7] 7.16% | [8] 8.63% | [13] -44.1% | [15] 8.47% | [19] -20.4%

CCOCCNC1=C(Cl)C(=O)c2ccccc2C1=O
inactive: [1] 76.3% | [2] 91.8% | [3] 106% | [4] 116% | [5] 123% | [6] 101% | [7] 95.1% | [8] 121% | [9] 98.2% | [10] 110% | [11] 95% | [12] 107% | [13] 57.9% | [14] 111% | [15] 100% | [16] 92.6% | [17] 67.2% | [18] 101% | [19] 70.6% | [20] 117%

NC(=O)c1cc(I)ccc1NC(=O)/C=C/c1ccccc1
active: [1] -7.97% | [2] 1.5% | [7] -18.4% | [8] -22%
inactive: [3] 42.7% | [4] 31.6% | [5] 19.3% | [6] 29.9% | [9] 69.7% | [10] 19.2% | [11] 24.5% | [12] 22.1% | [13] 30.1% | [14] 27.3% | [15] 21.8% | [16] 15.4% | [17] 24.5% | [18] 64.9% | [19] 35.1% | [20] 12%

O=c1[nH]c(Cc2nc3ccccc3s2)nc2cc(Br)ccc12
inactive: [1] 70.5% | [2] 23.2% | [3] 90.7% | [4] 65.6% | [5] 104% | [6] 61% | [7] 76.5% | [8] 90.3% | [9] 72.2% | [10] 35.2% | [11] 61.7% | [12] 43.7% | [13] 82.1% | [14] 82.2% | [15] 81.9% | [16] 60.9% | [17] 80.6% | [19] 27.8% | [20] 55.1%
active: [18] 2.81%

CCCCCCCC[C@@H]1N[C@@H](C(=O)OC)Cc2c1[nH]c1ccccc21
inactive: [1] 106% | [2] 88.4% | [3] 83% | [4] 96.2% | [5] 96.6% | [6] 97.3% | [7] 102% | [8] 93.7% | [9] 101% | [10] 102% | [11] 94.2% | [12] 111% | [13] 81.6% | [14] 96.6% | [15] 91.5% | [16] 94.6% | [17] 97.3% | [18] 69.1% | [19] 93.1% | [20] 94.2%

O=C(NNC(=O)c1ccc(NC(=O)c2ccccn2)cc1)Nc1ccc([N+](=O)[O-])cc1
inactive: [1] 106% | [2] 107% | [3] 98% | [4] 103% | [5] 99.9% | [6] 95.5% | [7] 98.9% | [8] 60.9% | [9] 106% | [10] 100% | [11] 100% | [12] 110% | [13] 81.4% | [14] 83.6% | [15] 78.5% | [16] 94.5% | [17] 102% | [18] 94% | [19] 105% | [20] 99%

C=C1C(=O)O[C@H]2[C@H]1CC/C(Cn1cc(-c3ccccc3)nn1)=C\CC[C@@]1(C)O[C@@H]21
active: [1] -61.8% | [2] -3.88% | [3] -46.2% | [4] -13% | [5] -74.1% | [8] -34.2% | [9] -46.5% | [10] -59% | [11] -70.4% | [12] -58.3% | [18] -45.2% | [19] -84.7% | [20] -26.9%
inactive: [6] 61.2% | [7] 75% | [13] 64.2% | [14] 68.1% | [15] 50.2% | [16] 37.3% | [17] 21%
